# Assay results taken from PubChem BioAssay AID1745847 (National Center for Advancing Translational Sciences (NCATS), 2022).
# The whole screen tested about 2,100 compounds, of which about 670 (32%) were called active. Roughly 50% stayed inconclusive and do not appear here. Some of the results follow. Values without a mark were called inactive. Calls come from the whole dose curve; as a rule, active = well fitted inhibition curve with a large enough effect; inconclusive = small, poorly fitted or top-dose-only effect; inactive = no such curve, though single readings can be large or run the other way.
# Test: CMV-Luciferase Counterscreen for Inhibitors of ATXN expression; note: nearly all actives have a fitted effect of over 55% in size
# Conditions: HEK-293 CMV-luciferase reporter, luminescence, 24 h; series mostly up to 57.5 µM
# % is set by controls: 0 for no effect and ±100 for the full control effect; potency is the fitted concentration of half-maximal effect.
SMILES,Potency,"activity change, negative = inhibition"
CCCCCCn1c2c(c(=N)c3c1CCC3)CCC2,2.51 µM (active),–
CCCCc1ccc(NC(=O)N2CCN(c3cc(C)nc4ccccc34)CC2)c(C)c1,12.6 µM (active),–
Cc1nc(SC2CC(=O)N(c3ccccc3)C2=O)n[nH]1 (stereo not given),inactive,–
CCc1ccc(-c2cc(C(F)(F)F)n3nc(C(=O)Nc4cnn(Cc5ccc(C)cc5)c4)cc3n2)s1,inactive,–
Cc1cccn2c(=O)c3cc(C(=O)NCCc4ccccc4)c(=N)n(CCCn4ccnc4)c3nc12,inactive,–
CCCC[C@@H](CNC)NC[C@H](NCCCCC1CCCCC1)C(C)C,35.5 µM (active),–
CCc1cc(-c2nnn(CCC3COCCO3)c2CC)ccc1-c1cn(CCc2c[nH]c3ccccc23)nn1 (stereo not given),4.47 µM (active),–
COc1ccccc1N(CC(=O)NCCSCc1ccc(C)cc1)S(=O)(=O)c1ccccc1,22.4 µM (active),–
S=C(Nc1cc(Cl)ccc1Oc1ccccc1)N1CCN(c2ccccn2)CC1,17.8 µM (active),–
COc1cccc(/C=N/NC(=O)CSCC(=O)Nc2ccccc2)c1O,1.26 µM (active),–
NC(c1csc(Nc2nccc(C(F)(F)F)n2)n1)C1CCCCC1 (stereo not given),–,13.2% [at 11.4 µM]
COc1ccc(/C=N/NC(=O)c2nc(-c3ccccc3)n(-c3ccccc3)n2)c(O)c1,8.91 µM (active),–
N#CC1=C(N)N2C(=C(C#N)C1c1ccc(Br)cc1)Nc1ccccc12 (stereo not given),0.631 µM (active),–
Cc1nnc(SC(C)C(=O)Nc2ccc(Cl)cn2)n1Cc1ccccc1 (stereo not given),inactive,–
CCC1=C(CC2NCCc3ccccc32)CC2c3cc(OC)c(OC)cc3CCN2C1 (stereo not given),14.1 µM (active),–
Cc1ccc(SCCC(=O)N/N=C/c2ccccc2O)cc1,1.78 µM (active),–
COc1ccc(N2CCN(C(=O)c3cc4c(C)nc5ccccc5c4o3)CC2)cc1,22.4 µM (active),–
c1cc2c(cc1-c1cnc3n1CCC3)OCCO2,inactive,–
CC(C)[C@H](CO)Nc1nc(NCc2ccc(S(N)(=O)=O)cc2)c2ncn(C(C)C)c2n1,–,41.8% [at 11.4 µM]
C=CS(=O)(=O)c1c2cc(OC)ccc2nc2ccc(OC)cc12,inactive,–
O=C(Nc1ccc(Cl)cc1)Nc1ccc(N2CCCC2)c(S(=O)(=O)Nc2ccccc2Cl)c1,3.98 µM (active),–
Cc1ccc(-n2ncc(C(=O)Nc3ccc(Cl)cc3)c2C2CCNCC2)cc1C,inactive,–
CCn1c(CCC(=O)Nc2nc3c(s2)CCCC3)nc2cc(S(=O)(=O)N(C)C)ccc21,–,4.42% [at 11.4 µM]

SMILES,Potency,"activity change, negative = inhibition"
CCn1c(C)nc2cc(C(=O)N/N=C/c3cccc(OC)c3O)ccc21,2.51 µM (active),–
CCc1nc(N)nc(N)c1-c1ccc(N(C)Cc2ccccc2)c([N+](=O)[O-])c1,0.501 µM (active),–
CC1CCCCN1C(=O)C1CCN(c2nc(-c3ccccc3)nc3c2CCC3)CC1 (stereo not given),22.4 µM (active),–
COc1cc(C(=O)OC(C)C(=O)N2CCc3ccccc3C2)ccc1OCC(=O)N1CCOCC1 (stereo not given),–,-9.5% [at 11.4 µM]
O=C(Nc1ccc(N2CCOCC2)c(Cl)c1)c1c(F)c(F)c(F)c(F)c1F,–,29.5% [at 11.4 µM]
CCc1ccc(-n2cc(-c3ccc(F)cc3)[n+]3c2SCCC3)cc1,17.8 µM (active),–
Cc1cccc(NC2=Nc3ccccc3N3C2=Nc2c(c(C)nn2-c2ccccc2)C3c2ccc(O)c(O)c2)c1 (stereo not given),–,-12.9% [at 11.4 µM]
COc1ccc(N2C3=C(CC4=C2CC(C)(C)CC4=O)C(=O)CC(C)(C)C3)cc1,–,-2.52% [at 11.4 µM]
CN1CCC[C@H]1CCNc1ccc2c(=O)c3ccccc3n(C)c2c1,inactive,–
N#C/C(=C\C=C\c1ccccc1[N+](=O)[O-])C(=O)NCc1ccccc1,3.16 µM (active),–
CC(C)(C)c1ccc(Oc2ccc(N)cn2)cc1,3.98 µM (active),–
COc1ccc(CC(N)c2csc(NC(=O)c3ccccc3OC)n2)cc1 (stereo not given),inactive,–
Cc1nn(-c2ccccn2)c2c1C(=O)CC(C)(C)C2N=[N+]=[N-] (stereo not given),–,-24.8% [at 11.4 µM]
COc1cc(C(=O)N/N=C(\c2ccccc2)c2ccccn2)cc(OC)c1OC,0.398 µM (active),–
Cc1cc2sc3ccc(C#CC4(O)CCCCC4)cc3c(=O)c2cc1C,0.0316 µM (active),–
COc1ccc(Cc2[nH]n3c(=O)cc(C(C)C)nc3c2-c2ccccc2)cc1,8.91 µM (active),–
CCN(CC)c1ccc(/C=C/c2cccc[n+]2C)c(OC)c1,2 µM (active),–
NS(=O)(=O)c1ccc(CCNC(=O)c2cc(-c3ccccn3)nc3ccc(Br)cc23)cc1,inactive,–
NC(N)=N/N=C/c1ccc2cccc(OCc3ccccc3)c2n1,22.4 µM (active),–
CCn1c2ccccc2c2cc(NC(=O)COC(=O)Cc3cn4ccsc4n3)ccc21,–,33.4% [at 11.4 µM]
O=C(COc1ccc(Br)cc1CO)Nc1ccc(S(=O)(=O)N2CCCCC2)cc1,17.8 µM (active),–
Cn1c(SCC(=O)N/N=C/c2ccc([N+](=O)[O-])s2)nnc1-c1ccc(Cl)cc1,15.8 µM (active),–
CN1CCN(c2cc(-c3cc(O)c4ncccc4c3)ccn2)CC1,14.1 µM (active),–

SMILES,Potency,"activity change, negative = inhibition"
CC(=O)c1cccc(-c2csc3ncnc(Sc4nnnn4C)c23)c1,8.91 µM (active),–
O=C(Nc1ccc(Cl)c([N+](=O)[O-])c1)c1ccc(NCCCN2CCOCC2)c([N+](=O)[O-])c1,inactive,–
O=C(N/N=C/c1ccc(O)cc1O)/C(=C/c1ccccc1)CCO,1.78 µM (active),–
O=C(Nc1ccc(Br)cc1)c1cccc(OC(=S)N2CCOCC2)c1,2 µM (active),–
COc1c(C)cccc1C(=O)Nc1ccc(N2CCN(C(=O)c3ccccc3C)CC2)cc1,15.8 µM (active),–
Cc1cccc(N(CC(O)CON=C2c3ccccc3-c3ccccc32)S(C)(=O)=O)c1 (stereo not given),25.1 µM (active),–
CNC(=O)c1sc(N2N=C3/C(=C/c4ccccc4)CCCC3C2c2ccccc2)nc1C (stereo not given),7.94 µM (active),–
COc1cccc(/C=N/NC(=O)c2ccc(-c3ccccc3)cc2)c1O,2 µM (active),–
Cc1cc(Nc2cccc([N+](=O)[O-])c2)n2c(nc3ccccc32)c1C#N,1.26 µM (active),–
Oc1c(C(c2ccccn2)N2CCCCC2)cc(Cl)c2cccnc12 (stereo not given),inactive,–
CC1(C)c2[nH]c3ccccc3c2C[C@H]2C(=O)N(Cc3ccccc3F)C(=O)N21,17.8 µM (active),–
Cc1c(C(=O)Nc2nonc2-c2ccc(F)cc2)oc2ccc(F)cc12,11.2 µM (active),–
CCn1cc(C(=O)NCCCN2CCCC(C)C2)c(=O)c2cc(S(=O)(=O)N3CCc4ccccc4C3)ccc21 (stereo not given),inactive,–
CC(=O)N1CCN(c2ccc(Oc3ccc([N+](=O)[O-])c(C(F)(F)F)c3)cc2)CC1,7.94 µM (active),–
c1ccc2c(c1)C(=NC1CCCCC1)NC2=NC1CCCCC1,inactive,–
COc1ccc(-c2noc(CCCC(=O)NC3CCCC3)n2)cc1,7.94 µM (active),–
O=C(NCc1ccccc1C(F)(F)F)c1cccc2c1C(=O)c1ccc(N3CCC(N4CCCCC4)CC3)cc1S2(=O)=O,–,34.1% [at 11.4 µM]
CCCCC(=O)NC(c1ccccc1OC)c1ccc2cccnc2c1O (stereo not given),2.82 µM (active),–
CCCCOc1ccc(C(=O)NNC(=S)NC(=O)CC)cc1,2.51 µM (active),–
COc1ccc(-c2cc(C3CCN(c4ccc(C(C)=O)cc4[N+](=O)[O-])CC3)[nH]n2)cc1,11.2 µM (active),–
O=[N+]([O-])c1cc(Cl)c(O)c2ncccc12,8.91 µM (active),–
O=C(Nc1ccc(Cl)cc1)Nc1nc(-c2sccc2Br)cs1,inactive,–
CN(CC(=O)NCc1ccc(F)cc1)CC(=O)Nc1ccc(Cl)c(C(F)(F)F)c1,17.8 µM (active),–

SMILES,Potency,"activity change, negative = inhibition"
CC(C)(C)c1ccc(C(=O)N2CCCCCC2=O)cc1,5.01 µM (active),–
O=c1oc2ccccc2c(O)c1Cc1cc(Cl)c2cccnc2c1O,10 µM (active),–
Oc1ccc(C2CNCc3sccc32)cc1O (stereo not given),inactive,–
C=CCn1c(COc2ccccc2)nnc1SC(C)C(=O)N/N=C/c1cc(Cl)ccc1O (stereo not given),10 µM (active),–
O=c1c2c(nc3c(-c4ccc(Cl)cc4)c[nH]n13)CCCC2,0.891 µM (active),–
CCCCCn1c(=O)c2ccccc2n2c(CCl)nnc12,25.1 µM (active),–
O=C(c1cnc(N2CCN(c3ccccn3)CC2)c2ccccc12)N1CCN(c2cccc(Cl)c2)CC1,6.31 µM (active),–
NC(=S)N1OC[C@@H]2COc3ccc4ccccc4c3[C@@H]21,inactive,–
Cc1cc(C)c(O)c(CN(C)Cc2cc(Cl)cc(Cl)c2O)c1,10 µM (active),–
O=C(Nc1cccc(C(F)(F)F)c1)N1CCC(c2nc(-c3ccc(F)cc3)no2)CC1,11.2 µM (active),–
O=C1c2cccc3cc([N+](=O)[O-])cc(c23)C(=O)N1CCN1CCCC1,0.794 µM (active),–
Cc1cc(C)nc(N/N=C2/CCCC/C2=C\c2ccccc2)n1,3.16 µM (active),–
CCOC(=O)C(=CNc1ccc2c(c1)nnn2-c1ccc(Cl)cc1)C(=O)OCC,inactive,–
O=C(/C=C/c1ccc(Cl)cc1)Nc1ccc(CN2CCOCC2)cc1,3.16 µM (active),–
CCOP(=O)(OCC)C(Cc1ccccc1)N=C(c1ccccc1)c1ccccc1 (stereo not given),22.4 µM (active),–
Cc1ccc(C)c(NC(=O)c2ccccc2NS(=O)(=O)c2cc([N+](=O)[O-])ccc2C)c1,1 µM (active),–
CCCCOc1ccc(C(=O)NNC(=O)c2cnccn2)cc1OC,10 µM (active),–
CC(C)(C)OC(=O)N1CCC(c2c(C(=O)NCC3CCN(C4CCCC4)C3)cnn2-c2cccc(Cl)c2)CC1 (stereo not given),–,-22.1% [at 11.4 µM]
Cn1c(-[n+]2c(-c3ccccc3)cc(-c3ccccc3)cc2-c2ccccc2)nc2c([N+](=O)[O-])cccc21,–,0.1% [at 11.4 µM]
O=C(Nc1nc2cc(Cl)ccc2s1)C1CCCN(S(=O)(=O)c2cccc3cccnc23)C1 (stereo not given),25.1 µM (active),–
NC(Cc1ccccc1)c1csc(Nc2nccc(C(F)(F)F)n2)n1 (stereo not given),inactive,–
